In ChEMBL document CHEMBL4513146, “CO-ADD screening of Karazin Kharkiv National University (Ukraine) compounds”:
Entries with a potency or affinity are not part of this list.

What was measured:
Klebsiella pneumoniae = conditions: Concentration 32 ug.mL-1;; ASSAY_TEST Inhibition of Bacterial Growth; detection method Absorption (OD600); MEDIA CAMHB; plate type 384well; NBS; CORNING #3640; time 18 hr
Candida albicans = conditions: Concentration 32 ug.mL-1; ASSAY_TEST Inhibition of Fungal Growth; detection method Absorption (OD530)
Cryptococcus neoformans = conditions: Concentration 32 ug.mL-1; ASSAY_TEST Inhibition of Fungal Growth; detection method Resazurin; Absorption (OD600-OD570); plate type 384well; NBS; CORNING #3640

| SMILES | Inhibition (Klebsiella pneumoniae) | Inhibition (Candida albicans) | Inhibition (Cryptococcus neoformans) |
| --- | --- | --- | --- |
| Cc1c(Cl)cccc1-n1ccn2c(SCC(=O)c3c[nH]c4ccccc34)nnc2c1=O | 3.37% | 2.26% | -4.72% |
| CC(C)Cn1c(=O)c2sccc2n2c(=O)n(Cc3ccccc3Cl)nc12 | 3.91% | 1.39% | -28.89% |
| N#CCn1nc2n(Cc3ccc(F)cc3)c(=O)c3ccccc3n2c1=O | 3.36% | 3.09% | -7.73% |
| Cc1ccc(Sc2nccn3c(=O)n(CC(=O)Nc4ccccc4C)nc23)c(C)c1 | 6.75% | 4.26% | -25.74% |
| Cc1ccccc1Cn1nc2c(=O)n(-c3ccc(Br)cc3)ccn2c1=O | 14.05% | 0.14% | -2.03% |
| CCCCc1ccc(NC(=O)Cn2nc3c(N4CC(C)CC(C)C4)nccn3c2=O)cc1 (centres undefined) | 3.89% | 4.16% | -10.16% |
| O=C(Cn1nc2c3cc(-c4ccc(Cl)cc4)nn3ccn2c1=O)NC1CCCC1 | 4.67% | 2.49% | -18.35% |
| CC(C)Cc1ccc(S(=O)(=O)Nc2ccc3nncn3n2)cc1 | 8.3% | 1.38% | -3.84% |
| CCCCn1c(=O)c2sccc2n2c(=O)n(CC(=O)NC(C)C)nc12 | 11.23% | 0.06% | -16.69% |
| Cc1ccc(Cn2c(=O)c3ccc(C(=O)NC4CCCC4)cc3n3c(=O)n(CC#N)nc23)cc1 | 8.48% | 2.86% | -4.65% |
| O=C(Cn1nc2c(N3CCOCC3)nccn2c1=O)NCc1cccs1 | 15.07% | 2.44% | -8.25% |
| CCc1nnc2ccc(S(=O)(=O)N(Cc3cccc(F)c3)c3ccc(OC)cc3)cn12 | -6.85% | 1.92% | -10.67% |
| COc1cc(NC(=O)Cn2nc3ccc(SC(C)(C)C)nn3c2=O)cc(OC)c1OC | 14.77% | 0.63% | -18.78% |
| COc1ccc(-n2ccn3c(-c4cccc([N+](=O)[O-])c4)nnc3c2=O)cc1 | 3.7% | 0.19% | -14.9% |
| COc1cccc(-n2ccn3c(SCC(=O)Nc4ccc(C(C)C)cc4)nnc3c2=O)c1 | -7.28% | 18.36% | -10.59% |
| O=c1c2nnc(SCc3ccccc3F)n2ccn1-c1ccc(Br)cc1 | 15.43% | 3.99% | -9.71% |
| Cc1ccc(Oc2nccn3c(=O)n(CC(=O)NCc4cccs4)nc23)cc1 | 11.41% | 2.18% | -8.11% |
| COc1cccc(CNC(=O)CSc2nnc3c(=O)n(-c4cccc(OC)c4)ccn23)c1 | 10.15% | 1.25% | -6.98% |
| COc1ccc(C)cc1NC(=O)Cn1nc2c(N3CCSCC3)nc3ccccc3n2c1=O | 14.66% | -2.66% | -24.78% |
| CCc1ccc(N(Cc2cccc(OC)c2)S(=O)(=O)c2cccn3c(C)nnc23)cc1 | -1.7% | -0.37% | -7.84% |
| O=C(Cn1nc2c3cc(-c4ccc(Cl)cc4)nn3ccn2c1=O)Nc1ccc2c(c1)OCO2 | 13.7% | -0.02% | -18.97% |
| CC(C)c1nnc2c(SCC(=O)Nc3ccc(C#N)cc3)nc3ccccc3n12 | 10.23% | 0.55% | -7.9% |
| COc1ccc(N(Cc2ccc(Cl)cc2)S(=O)(=O)c2ccc3nncn3c2)cc1 | 10.04% | 4.11% | -7.19% |
| CSc1cccc(NC(=O)Cn2c(=O)c3nnc(C)n3c3ccccc32)c1 | 4.53% | 4.76% | -2.25% |
| CCOc1ccccc1NC(=O)Cn1nc2c(SC3CCCCC3)nccn2c1=O | 10.39% | 5.31% | -21.42% |
| Cc1cc(C)c(NC(=O)Cn2nc3n(C)c(=O)c4c(c(-c5ccccc5)cn4C)n3c2=O)c(C)c1 | 4.68% | 0.24% | -1.33% |
| COc1ccc(NC(=O)Cn2nc3c(Sc4ccccc4)nccn3c2=O)cc1 | 7.48% | 1.47% | -16% |
| Cc1ccc(-c2ccc3nn(CC(=O)N4CCN(c5ccccc5)CC4)c(=O)n3n2)cc1C | 1.81% | 0.84% | -5.58% |
